# GCN5L2 inh – inhibitors of human GCN5L2 histone acetyltransferase. 0.21% of 390,000 active. Potency, µM (series often up to 58.9 µM), for inactives: top-dose activity change, negative = inhibition, actives largely listed as inhibitors. Q92830. GCN5L2 HAT assay, ThioGlo1 CoA-SH fluorescence; further: potency means the concentration at half of the fitted maximal effect; on the % scale 0 is the no-effect control and ±100 the full control effect
#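 Titration-based screen in which CoA formation is detected via maleimide probe ThioGlo1 (50uM) turning fluorescent on thiol reaction; substrates H3(1-25) 75uM and acetyl-CoA 70uM, GCN5L2 20nM, 20 min incubation at room temperature.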
# JMJD2A Tudor inh – inhibitors of human JMJD2A Tudor domain | Potency, µM (doses to about 114 µM), for the others: at the top dose activity change, negative = inhibition, actives largely listed as inhibitors | 4.4% of 390,000 active | AID 504339 | O75164 | AlphaScreen JMJD2A-Tudor / H3K4me3 peptide binding; further: potency means the concentration at half of the fitted maximal effect; on the % scale 0 is the no-effect control and ±100 the full control effect; nearly all actives have a fitted effect of over 50% in size
# HP1b binding inh – blocks HP1-beta chromodomain binding to methylated histone tails; AlphaScreen HP1-beta / biotin-H3K9me3 peptide binding; P83916; 0.56% of 390,000 active; AID 540317; Potency, µM (series often up to 114 µM), inactives show at the highest dose activity change, negative = inhibition, most hits filed as inhibitors; further: potency means the concentration at half of the fitted maximal effect; nearly all actives have a fitted effect of over 70% in size
# Target sequence (P83916 whole entry, looked up): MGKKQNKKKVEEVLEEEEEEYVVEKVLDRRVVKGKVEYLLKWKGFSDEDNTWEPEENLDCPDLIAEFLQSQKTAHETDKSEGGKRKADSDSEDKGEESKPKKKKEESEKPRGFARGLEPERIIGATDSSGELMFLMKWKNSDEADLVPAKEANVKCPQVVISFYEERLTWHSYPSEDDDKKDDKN
#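 AlphaScreen: HP1-beta (50 nM) preformed 30 min with biotin-H3(1-18)K9me3 peptide (50 nM) in PBS pH 7.4, 0.01% Tween-20. Compound added for 30 min at RT, then streptavidin donor/nickel chelate acceptor beads (10 ug/mL) for 30 min.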
# BAZ2B block – blocks human BAZ2B; Q9UIF8; AlphaScreen BAZ2B-H3K14Ac peptide displacement; Potency, µM (highest dose often 114 µM), inactives show at the highest dose activity change, negative = inhibition, actives largely listed as inhibitors; 4.4% of 360,000 active; AID 504333; further: potency means the concentration at half of the fitted maximal effect; on the % scale 0 is the no-effect control and ±100 the full control effect; nearly all actives have a fitted effect of over 60% in size
#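 Inhibition is scored as reduced AlphaScreen emission. The BAZ2B/b-H3(5-23)K14Ac complex (50 nM each) in PBS pH 7.4, 0.01% Tween-20 meets compound (up to 110 uM) for 30 min at RT before bead addition.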
# PI5P4Ka inh – PI5P4K alpha (human) kinase inhibition | P48426 | PI5P4Kalpha enzyme, ADP-Glo luminescence, 60 min; stronger effect = lower value | max response, % | 1.2% of 330,000 active; active means max response of -50% or lower; inconclusive means between -30% and -50%; inactive means -30% or higher; further: value at the top dose of about 77 µM; on the % scale 0 is the no-effect control and ±100 the full control effect
# Target sequence (P48426 whole entry, looked up): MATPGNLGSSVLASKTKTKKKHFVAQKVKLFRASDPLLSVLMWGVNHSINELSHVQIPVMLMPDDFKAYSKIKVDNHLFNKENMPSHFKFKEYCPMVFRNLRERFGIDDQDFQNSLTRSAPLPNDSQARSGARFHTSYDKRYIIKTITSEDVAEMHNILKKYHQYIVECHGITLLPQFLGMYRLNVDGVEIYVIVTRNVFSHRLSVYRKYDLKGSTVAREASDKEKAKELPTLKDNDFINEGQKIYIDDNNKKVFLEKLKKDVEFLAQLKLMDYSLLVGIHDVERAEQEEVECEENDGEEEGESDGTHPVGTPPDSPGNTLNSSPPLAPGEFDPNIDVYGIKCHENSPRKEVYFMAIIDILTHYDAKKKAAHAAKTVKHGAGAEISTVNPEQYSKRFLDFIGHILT
#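 Luminescence from ADP-Glo served as readout of PI5P4Kalpha activity in a qHTS format. Reaction: enzyme, substrate, compound, ATP at 5 microM final, 60 min at RT.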
# PLK1 PBD block – PLK1 (human) polo-box domain binding inhibition | Plk1 PBD binding of FITC phosphopeptide, fluorescence polarization | Potency, µM, for inactives: max response, negative = inhibition, actives largely listed as inhibitors | 2.8% of 360,000 active | AID 720504; further: potency means the concentration at half of the fitted maximal effect; series mostly up to about 57 µM; on the % scale 0 is the no-effect control and ±100 the full control effect; nearly all actives have a fitted effect of over 65% in size
# TbPYK confirm – confirmation of Trypanosoma brucei pyruvate kinase inhibitors | shares compounds with PLK1 PBD block | recombinant TbPYK, Kinase-Glo ATP luminescence | Potency, µM (series often up to 76.9 µM), for inactives: at the highest dose activity change, negative = inhibition, most hits filed as inhibitors | 67% of 890 active | AID 720569; further: potency means the concentration at half of the fitted maximal effect; on the % scale 0 is the no-effect control and ±100 the full control effect; nearly all actives have a fitted effect of over 70% in size
# TbPYK ADP-Glo – TbPYK inhibition, orthogonal confirmation. 62% of 890 active. recombinant TbPYK, ADP-Glo luminescence, 60 min. AID 720584. shares compounds with PLK1 PBD block. Potency, µM (doses to about 76.9 µM), without a hit: at the top dose activity change, negative = inhibition, most hits filed as inhibitors; further: potency means the concentration at half of the fitted maximal effect; on the % scale 0 is the no-effect control and ±100 the full control effect; nearly all actives have a fitted effect of over 75% in size
# * marks the source's active call; other numbers are inactive results; ? = inconclusive; / = no result shown; [ ] = remark or other dose. This is a sample that favours compounds with a hit; in the whole collection about 7% have one here. Unless noted, the call rests on the fitted dose curve; in most records, active means well fitted curve in the direction sought with a large enough effect; inconclusive means small, poorly fitted or top-dose-only effect, or another doubt; inactive means no such curve, though single readings can be large; an effect the other way counts as inactive or inconclusive.
SMILES,GCN5L2 inh,JMJD2A Tudor inh,HP1b binding inh,BAZ2B block,PI5P4Ka inh,PLK1 PBD block,TbPYK confirm,TbPYK ADP-Glo
CCN(C)C1CN(Cc2cn(Cc3ccccc3)nn2)S(=O)(=O)C1 (centres undefined),/,/,/,/,-3.0,-4.1%,/,/
CN(C(=O)c1ccc(NC(=O)Cc2ccc(NC(=O)C3CCCN(C(=O)C4CCCC4)C3)cc2)cc1)C1CC1 (centres undefined),2.4%,-16.0%,25.8%,-4.3%,-7.4,6.6%,/,/
CC1(C)Cc2c(C#N)c(SCC(=O)c3ccccc3)nc(N3CCOCC3)c2CO1,-8.7%,63.1µM*,-7.5%,-30.8%,1.9,-21.2%,10µM*,11.2µM*
N#C/C(=C\c1ccc(C(=O)O)cc1)c1ccccn1,-3.2%,8.6%,46.5%,-16.9%,?,-7.4%,?,1.9%
Cc1ccc(N=c2ssnc2Cl)cc1,20µM*,31.6µM*,15.8µM*,44.7µM*,-65.5*,1.68µM*,6.31µM*,8.91µM*
NC(=O)c1c(N)sc2c1CCCCC2,-23.8%,?,17.8µM*,4.9%,?,?,?,?
Cc1ccc(C)c(N2CCN(C(=O)CCc3nnc4n(CC(C)C)c(=O)c5ccccc5n34)CC2)c1,0.6%,6.9%,32.7%,-1.3%,/,/,/,/
Cc1nc(-c2ccc(Cl)cc2)sc1CCNC(=O)C(=O)Nc1ccc(F)cc1F,-10.8%,0.3%,29.8%[57 µM],-1.9%,/,/,/,/
O=C(O)c1ccccc1-c1ccc(C=c2sc3nc4cc(Br)cnc4n3c2=O)o1,/,/,/,/,-89.4*,?,14.1µM*,15.8µM*
O=C1ON=C(c2ccc([N+](=O)[O-])cc2)/C1=C/c1ccccc1O,?,-12.7%,31.7%,-23.9%,?,1.68µM*,?,-28.1%
CCc1sc(C(C2C(=O)CC(C)(C)CC2=O)C2C(=O)CC(C)(C)CC2=O)cc1[N+](=O)[O-],-3.2%,-12.3%,34.6%,?,?,1.68µM*,15.8µM*,31.6µM*
CCOC(=O)CC1COCCN1C(=O)c1ccc2oc(Cc3ccccc3)nc2c1 (centres undefined),?,-4.8%,43.3%,-4.0%,0.9,2.2%,/,/
COc1ccc(C(=O)CSc2nnc(-c3ccco3)c(-c3ccco3)n2)cc1,-26.9%,22.4µM*,?,20µM*,-56.9*,26.7µM*,25.1µM*,35.5µM*
CCN(CC(=O)Nc1c(F)cccc1F)C(=O)/C=C/c1ccc2c(c1)OCO2,0.1%,-6.2%,33.2%,11.2%,3.3,-11.5%,/,/
Clc1ccc(CSc2nccn2Cc2ccccc2)cc1,-11.6%,3.16µM*,-4.1%,?,3.7,-2.5%,1.26µM*,1.12µM*
Cc1sc2c3ccsc3ccc2[n+]1C,?,25.1µM*,-19.6%,100µM*,-29.0,10.6µM*,20µM*,5.01µM*
COc1ccc(/C=C2\SC(=S)N(NC(=O)c3ccncc3)C2=O)cc1OC,-9.0%,/,/,?,/,/,/,/
Cc1cc(S(=O)(=O)Nc2cccc(Cl)c2)c(C)s1,-11.5%,-0.7%,45.1%,/,0.1,-4.8%,/,/
COCCCN1C(=O)C2C(C(=O)Nc3cc(C)cc(C)c3)C3C=CC2(O3)C1C(=O)NC1CCCCC1 (centres undefined),-4.9%,-24.7%,-0.8%,-3.1%,-10.0,-17.0%,/,/
O=C1C2C(C(=O)N1/N=C/c1ccc(N3CCCCC3)o1)C1C=CC2C12CC2 (centres undefined),51.0%,-23.2%,-2.7%,-29.6%,?,-4.1%,28.2µM*,31.6µM*
O=C(/C=C1\C(=O)Nc2ccccc21)/C=C1\C(=O)Nc2ccccc21,-18.0%,?,-1.1%,44.7µM*,-83.0*,8.44µM*,17.8µM*,17.8µM*
O=C(O)CCSc1nnc(-c2ccncc2)n1-c1ccccc1,0.6%,1.1%,21.4%,2.7%,-9.9,-5.6%,/,/
Cc1cc(=O)c2c(o1)C(=O)c1occc1C2=O,/,44.7µM*,-23.2%,/,?,?,2.51µM*,?
COc1ccc2[nH]c3c4c(ccc3c2c1)C(=O)C=CC4=O,-1.2%,?,?,39.8µM*,-65.2*,?,5.01µM*,?
Cc1ccccc1N1C(=O)CC(Sc2nnc(-c3ccccc3)o2)C1=O (centres undefined),-23.6%,-6.2%,-2.2%,-4.9%,-11.2,0.0%,14.1µM*,17.8µM*
SMILES,GCN5L2 inh,JMJD2A Tudor inh,HP1b binding inh,BAZ2B block,PI5P4Ka inh,PLK1 PBD block,TbPYK confirm,TbPYK ADP-Glo
CC1(C)CC(=O)C(=Cc2cn(-c3ccccc3)nc2-c2ccccc2)C(=O)C1,/,-0.4%,42.6%,/,-2.7,1.19µM*,10µM*,?
O=C(CSc1nnc(-c2ccco2)n1CC1CCCO1)c1ccc(F)cc1 (centres undefined),-2.6%,3.16µM*,?,-23.4%,?,2.67µM*,?,39.8µM*
Cc1sc2ccc3sccc3c2[n+]1C,-2.8%,20µM*,4.5%,?,-20.9,?,4.47µM*,5.01µM*
CN(C)c1cccc2c(C=C(C#N)C#N)ccc(N(C)C)c12,-3.1%,15.8µM*,22.4µM*,20µM*,-12.8,-8.6%,?,?
COC(CNC(=O)c1ccc(Cn2c(=S)[nH]c3cc4c(cc3c2=O)OCO4)cc1)OC,-13.8%,22.4µM*,25.5%,?,-4.1,-0.8%,2µM*,2.51µM*
C[C@@H](C(=O)NC1CCN(Cc2ccccc2)CC1)N1C(=O)N2CCc3c([nH]c4ccccc34)[C@@]2(C)C1=O,3.1%,?,-11.1%,?,2.0,-16.1%,/,/
O=C1Nc2ccccc2C1=O,/,-12.9%,1.0%,/,-4.2,-7.9%,/,/
Nc1ccccc1Oc1ccccc1,0.9%,/,/,/,/,/,/,/
CC(C)(C)c1cc(C(c2cccnc2)N2CCN(CCO)CC2)cc(C(C)(C)C)c1O (centres undefined),-6.0%,31.6µM*,?,50.1µM*,/,1.89µM*,0.316µM*,2.82µM*
CC(=O)Nc1ccc(C(=O)CSc2nnc(-c3ccc(O)cc3)n2CC2CCCO2)cc1 (centres undefined),-3.4%,79.4µM*,-14.5%,-28.3%,/,-17.2%,15.8µM*,?
COC(=O)C1=C(C)N(c2ccc(Cl)cc2)/C(=C/c2cccs2)C1=O,-4.2%,-4.9%,26.7%,-2.9%,-3.7,-4.6%,/,/
CC(=O)C1=C(S(=O)(=O)c2ccc(C)cc2)CS(=O)(=O)C1,2.1%,22.4µM*,14.1µM*,?,?,2.12µM*,3.98µM*,5.62µM*

# Screens deposited in PubChem by National Center for Advancing Translational Sciences (NCATS).
